Assay results from PubChem BioAssay AID1508622 (National Center for Advancing Translational Sciences (NCATS), 2021).
The source made the active and inactive calls. Where a call stands in place of a potency, no number is given. The call rests on the fitted dose curve; in most records, active means well fitted activation curve with a large enough effect; inconclusive means small, poorly fitted or top-dose-only effect; inactive means no such curve, though single readings can be large or run the other way.

Assay: Confirmatory qHTS for Identification of Small Molecule Activators of Huntingtin-Antisense Promoter Activity
Conditions: HEK293 HTT-AS promoter firefly luciferase reporter, 24 h; series mostly up to 57.5 µM
Outline: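 HEK293 luciferase reporter cells, 2,500/well, cultured 24 h, then exposed to compounds at up to 57.5 uM final for 24 h at 37C. Firefly luciferase luminescence read; normalized to vehicle (0%) and zero RLU (-100%).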
Potency means the concentration at half of the fitted maximal effect.

SMILES: CCN1C(=O)c2ccccc2Sc2ccc(NC(=O)c3cccc(C)c3)cc21
- Potency: inactive

SMILES: CCOC(=O)C1=C(CN(C)Cc2ccccc2)NC(=O)NC1c1ccc(OC)cc1 (stereo not drawn)
- Potency: inactive

SMILES: COc1cccc(Cn2c(SCc3ccc(C(=O)N4CCC(C)CC4)cc3)nc3ccncc32)c1
- Potency: inactive

SMILES: CCOc1ccccc1CNC(=O)c1cc2c(=O)n(Cc3ccccc3)ccc2nc1C
- Potency: inactive

SMILES: COc1ccccc1C1CC(=O)NC(C)=C1C(=O)OC1CCCCCC1 (stereo not drawn)
- Potency: inactive

SMILES: O=C(O)c1cc(-n2c(/C=C\c3ccc(F)cc3)nc3ccccc3c2=O)ccc1Cl
- Potency: inactive

SMILES: COc1cc(NC(=O)Cn2c(=O)oc3cc(S(=O)(=O)N4CCCCCC4)ccc32)cc(OC)c1
- Potency: inactive

SMILES: O=C(CCc1cn(Cc2ccc(F)cc2)c2ccccc12)NC1CCCCC1
- Potency: inactive

SMILES: Cc1ccccc1C(=O)NCc1ccc2c(c1)CCN2C(=O)c1ccccc1
- Potency: inactive

SMILES: Cc1ccccc1C(=O)Nc1nc(-c2ccc(Br)cc2)ns1
- Potency: inactive

SMILES: O=C(Nc1ccc(Oc2ccccc2)cc1)C1CCN(S(=O)(=O)c2ccccc2)CC1
- Potency: inactive

SMILES: CCCCN(C)C(=O)C1CCC(CNS(=O)(=O)c2ccc(Cl)cc2)CC1 (stereo not drawn)
- Potency: inactive

SMILES: CC(C)[C@H](C(=O)Nc1ccc(C(=O)NO)cc1)c1ccccc1
- Potency: 1900 nM (active)

SMILES: FC(F)(F)c1cccc(N2CCN(c3nc4ccccc4n4cnnc34)CC2)c1
- Potency: inactive

SMILES: Cc1ccccc1-c1noc(CSc2nc3ccccc3[nH]2)n1
- Potency: inactive

SMILES: Cc1ccc(C)c(NC(=O)Cn2c(=O)oc3cc(S(=O)(=O)NCc4ccccc4)ccc32)c1
- Potency: inactive

SMILES: CCSc1ncc(Cl)c(C(=O)Nc2ccc(S(=O)(=O)N3CCC(C)CC3)cc2)n1
- Potency: inactive

SMILES: O=C(NCc1ccccc1)c1ccc(CSc2nc3cccnc3n2Cc2ccccc2)cc1
- Potency: inactive

SMILES: COc1cc(CN(C(=O)c2ccc(OC(C)C)cc2)c2ccccn2)cc(OC)c1OC
- Potency: inactive

SMILES: C1=CCOCc2cc(ccc2OCCN2CCCC2)Nc2nccc(n2)-c2cccc(c2)OCC1
- Potency: inactive

SMILES: CCN(CCCNC(=O)CSc1cc(=O)n(CC)c2ccccc12)c1cccc(C)c1
- Potency: inactive

SMILES: Cn1cnc(=N)c2[nH]cnc21
- Potency: inactive

SMILES: CCCC(=O)c1ccc(OC(=O)c2c(-c3ccccc3Cl)noc2C)cc1
- Potency: inactive

SMILES: O=C(COCc1cc(-c2ccc3c(c2)OCO3)on1)N1CCN(c2cccc(C(F)(F)F)c2)CC1
- Potency: inactive

SMILES: COc1ccc(C2=C(C)C(=O)N(Cc3ccc(C(=O)Nc4cccc(F)c4)cc3)S2(=O)=O)cc1
- Potency: inactive

SMILES: CC(C)(C)C(=O)NCCc1nc2ccccc2n1CCCCOc1ccccc1
- Potency: inactive

SMILES: CCOc1ccc(CCNC(=O)c2sc3ncccc3c2-n2c(C)ccc2C)cc1
- Potency: inactive

SMILES: Cc1ccc(CNC(=O)c2c(Nc3ccccc3C)sc(C(=O)c3ccc(F)cc3)c2N)cc1
- Potency: inactive

SMILES: CCOC(=O)c1cc(C)n(CC2CCC(C(=O)Nc3ccc(Cl)cc3)CC2)c1C (stereo not drawn)
- Potency: inactive

SMILES: Cc1ccc(S(=O)(=O)NCCc2csc(-c3cccc(F)c3)n2)cc1
- Potency: inactive

SMILES: COc1ccc(CCNC(=O)c2cc3sccc3n2Cc2ccc(Cl)cc2)cc1OC
- Potency: inactive

SMILES: Cc1cccc(-c2nc(SCC(=O)Nc3ccc4c(c3)OCO4)c(-c3ccccc3)[nH]2)c1
- Potency: inactive

SMILES: CCOc1ccc(CCNC(=O)c2ccc(CS(=O)(=O)Cc3ccccc3Cl)o2)cc1OCC
- Potency: inactive

SMILES: CC[C@@H]1C(=O)N(C)c2cnc(Nc3ccc(C(=O)NC4CCC(N5CCN(CC6CC6)CC5)CC4)cc3OC)nc2N1C(C)C (stereo partly drawn)
- Potency: inactive

SMILES: CCOc1ccc(N(Cc2ccccc2)C(=O)c2nc(SC)ncc2Cl)cc1
- Potency: inactive

SMILES: O=C(NCCn1cc(SCc2ccccc2)c2ccccc21)c1cccs1
- Potency: inactive

SMILES: O=C(Nc1ccc(OC(F)(F)F)cc1)C(NS(=O)(=O)c1cccc2nsnc12)c1ccccc1 (stereo not drawn)
- Potency: inactive

SMILES: CCOC(=O)c1ccc(CN(Cc2ccc(C)cc2)S(=O)(=O)c2ccc(NC(C)=O)cc2)cc1
- Potency: inactive

SMILES: Cc1ccc(Cn2c(SCc3ccc(C(=O)NC4CCCC4)cc3)nc3ccncc32)cc1
- Potency: inactive

SMILES: COc1ccc(-c2nc3sc(CCNS(=O)(=O)c4ccc(F)c(C)c4)c(C)n3n2)cc1
- Potency: inactive

SMILES: COc1ccc(-c2noc(C(C)NC(=O)c3ccco3)n2)cc1 (stereo not drawn)
- Potency: inactive

SMILES: Cc1cccc(-n2c(-c3ccco3)nc3c(cnn3-c3ccccc3C)c2=O)c1
- Potency: inactive

SMILES: CCc1c(C)sc2c1CCN(Cc1ccccc1F)C2c1ccccc1 (stereo not drawn)
- Potency: inactive

SMILES: CCc1ccc(C2CC(=O)Nc3c2c(C)nn3-c2nc(C)cc(C)n2)cc1 (stereo not drawn)
- Potency: inactive

SMILES: COc1ccc(N2CCN(C(CNC(=O)C(=O)NCc3ccc(C)cc3)c3cccnc3)CC2)cc1 (stereo not drawn)
- Potency: inactive

SMILES: COc1ccc(CNC(=O)c2cccc(N3CCCS3(=O)=O)c2)cc1OC
- Potency: inactive

SMILES: Cc1ccc(S(=O)(=O)NCCc2csc(-c3ccc(Cl)cc3)n2)cc1
- Potency: inactive

SMILES: CN(C)S(=O)(=O)c1ccc(C(=O)NCCSc2c(-c3ccc(Br)cc3)[nH]c3ccccc23)cc1
- Potency: inactive

SMILES: O=C(NCC1CCN(Cc2ccccc2F)CC1)Nc1ccc(F)c(Cl)c1
- Potency: inactive

SMILES: COc1ccccc1CNC(=O)c1ccc(N2CCCC2)c(NC(=O)NCc2ccc(C)cc2)c1
- Potency: inactive

SMILES: Cc1cc(C)c(S(=O)(=O)NCCc2sc3nc(-c4ccc(F)cc4)nn3c2C)c(C)c1
- Potency: inactive

SMILES: COC(=O)C1=C(CS(=O)(=O)c2ccc(C)cc2C)NC(=O)NC1c1ccc(C)cc1 (stereo not drawn)
- Potency: inactive

SMILES: CCc1ccc2c(c1)-c1ccccc1S(=O)(=O)N2CC(=O)N1CCC(C)CC1
- Potency: 12000 nM (active)

SMILES: COc1ccc(C)cc1NC(=O)CN1CCCN(S(=O)(=O)c2ccc(Br)cc2)CC1
- Potency: inactive

SMILES: O=C(Cn1c(=O)oc2cc(S(=O)(=O)N3CCCCCC3)ccc21)Nc1cccc(C(F)(F)F)c1
- Potency: inactive

SMILES: CCOC(=O)C1=C(CN2CCN(c3ccc(C)cc3C)CC2)NC(=O)NC1c1ccc(OC)cc1 (stereo not drawn)
- Potency: inactive

SMILES: COc1ccc2sc(N(Cc3cccnc3)C(=O)c3ccco3)nc2c1
- Potency: inactive

SMILES: CC1CCN(C(=O)CN2c3ccc(Br)cc3-c3ccccc3S2(=O)=O)CC1
- Potency: 2690 nM (active)

SMILES: O=C(Cn1cc(S(=O)(=O)Cc2ccccc2Cl)c2ccccc21)Nc1cccc(C(F)(F)F)c1
- Potency: inactive

SMILES: O=C(CCCn1ccc2cc(S(=O)(=O)N3CCCC3)ccc21)NCc1ccc(Cl)cc1
- Potency: inactive

SMILES: COc1ccccc1C(=O)Oc1c(Sc2ccccc2)c(C)nn1C(C)(C)C
- Potency: inactive

SMILES: COc1ccc(-c2nc3sc(CCNS(=O)(=O)c4ccccc4)c(C)n3n2)cc1
- Potency: inactive

SMILES: Cc1ccc(C)c(N2CCN(C(=O)C3CCCN(S(=O)(=O)c4ccc5c(c4)oc(=O)n5C)C3)CC2)c1 (stereo not drawn)
- Potency: inactive

SMILES: O=C(Nc1ccccc1)C1CCN(S(=O)(=O)c2ccc3[nH]c4c(c3c2)CCCCC4)CC1
- Potency: inactive

SMILES: CCOc1ccc(-c2cc(C)n3nc(C(=O)Nc4ccc(C)c(C)c4)cc3n2)cc1
- Potency: inactive

SMILES: O=C(CSc1nc(-c2cccc(F)c2)[nH]c1-c1ccccc1)Nc1ccc2c(c1)OCCO2
- Potency: inactive

SMILES: Cc1ccc(C)c(N2CCN(CCCNC(=O)c3cnn(-c4ccccc4Cl)c3C3CCN(C(=O)OC(C)(C)C)CC3)CC2)c1
- Potency: inactive

SMILES: Cc1cc(C)cc(N2C(=O)CSC23C(=O)N(Cc2c(F)cccc2Cl)c2ccccc23)c1 (stereo not drawn)
- Potency: inactive

SMILES: Cc1ccc(Cl)cc1N1CCN(CCCNC(=O)C2COc3ccccc3C2)CC1 (stereo not drawn)
- Potency: inactive

SMILES: COc1ccc(C(=O)Nc2ccc(S(=O)(=O)N(Cc3ccccc3)c3ccccc3)cc2)cc1
- Potency: inactive

SMILES: CCN(CC)S(=O)(=O)c1ccc(NC(=O)CCc2c(C)nc3cc(-c4ccc(Cl)cc4)nn3c2C)cc1
- Potency: inactive

SMILES: Cc1cc(OCC(=O)N2CCC(c3nc4ccccc4s3)CC2)ccc1Cl
- Potency: inactive

SMILES: Cc1c(Cl)cccc1-n1ncc(C(=O)Nc2ccc(F)cc2F)c1C1CCN(C(=O)OC(C)(C)C)CC1
- Potency: inactive

SMILES: COc1ccc(-c2noc(N3CCC(C(=O)N4CCN(c5cccc(OC)c5)CC4)CC3)n2)cc1
- Potency: inactive

SMILES: CCN1c2ccccc2-c2nc(SCC(=O)Nc3cc(F)ccc3F)ncc2S1(=O)=O
- Potency: inactive

SMILES: O=C(NCC(c1ccc2c(c1)OCO2)N1CCN(c2ccccc2)CC1)c1ccc(F)c(F)c1 (stereo not drawn)
- Potency: inactive

SMILES: O=C(Nc1cccc(C(F)(F)F)c1)C1CCCN1S(=O)(=O)c1cccc2nsnc12 (stereo not drawn)
- Potency: inactive

SMILES: Cc1oc(-c2cccc(Cl)c2)nc1CN1CCC(C(=O)NCCCN2CCN(c3ccc(F)cc3)CC2)CC1
- Potency: inactive

SMILES: CN(C)c1ccc(Nc2nc(N)n(C(=O)c3c(F)cccc3F)n2)cc1
- Potency: 30100 nM (active)

SMILES: CCCCN(C)C(=O)C1CCCN(c2ncnc3onc(C)c23)C1 (stereo not drawn)
- Potency: inactive

SMILES: FC(F)(F)c1cccc(Nc2nc3nonc3nc2Nc2ccc(Cl)cc2)c1
- Potency: inactive

SMILES: CC1Cc2cc(S(=O)(=O)NCc3ccccc3)ccc2N1C(=O)C1CCC1 (stereo not drawn)
- Potency: inactive

SMILES: COc1ccc(-c2ccc3ncc4c(c3c2)n(-c2ccc(N3CCNCC3)c(C(F)(F)F)c2)c(=O)n4C)cn1
- Potency: inactive

SMILES: CC(C)Oc1ccc(CNC(=O)C2CCN(C(=O)N3CCOc4ccc(Cl)cc43)CC2)cc1
- Potency: inactive

SMILES: CCOC(=O)C1CCCN(C(=O)Cn2ncc3c(C)n(Cc4ccc(F)cc4)c(C)c3c2=O)C1 (stereo not drawn)
- Potency: inactive

SMILES: Cc1cccc(C2C=C(c3ccc(F)cc3)Nc3nc4ccccc4n32)c1 (stereo not drawn)
- Potency: 1070 nM (active)

SMILES: COc1ccccc1N1CCN(C(CNC(=O)C(=O)NCc2cccnc2)c2cccnc2)CC1 (stereo not drawn)
- Potency: inactive

SMILES: Cc1cc(C)cc(NC(=O)Nc2cccs2)c1
- Potency: 3380 nM (active)

SMILES: C#CCOc1ccc(-c2nnc(Nc3cccc(C)c3)c3ccccc23)cc1
- Potency: inactive

SMILES: COc1cc(OC)c(C2C=C(c3ccc(C)cc3)Nc3c(C(=O)Nc4ccccc4)cnn32)cc1OC (stereo not drawn)
- Potency: inactive

SMILES: COc1ccc(C(=O)NCCSc2c(C)[nH]c3ccccc23)cc1
- Potency: inactive

SMILES: CC(C)c1ccc(NC(=O)c2cnc3sc(N4CCCC4)nn3c2=O)cc1
- Potency: inactive

SMILES: Cc1[nH]c2ccccc2c1CCNCc1ccc(C=CC(=O)NO)cc1
- Potency: 1900 nM (active)
